# Measured values published in PubChem BioAssay (EPA / NIEHS).
# Records with an inconclusive call do not appear. The source made the active and inactive calls. The calls were made as follows, unless noted: active = hit-call score of the fitted dose curve at least 0.9, where 1 is the maximum; inactive = score below 0.9.
# Tests used:
# [1] = ATG_M_61_CIS: Attagene CIS-FACTORIAL HepG2 Assay for M61 Transcription Factor (Internal Marker) (AID 2282937); conditions: HepG2 Attagene CIS-FACTORIAL M61 internal marker reporter; actives raise or lower the signal
# Summary of the method: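 Fluorescence from labelled cDNA fragments, separated by capillary electrophoresis, quantifies reporter induction. HepG2 cells bearing transiently transfected cis-promoter MRTUs were incubated with test chemical for 24 h; DMSO defined baseline for gain/loss fitting.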
# [2] = ATG_GLI_CIS: Attagene CIS-FACTORIAL HepG2 Assay for human Zinc Finger Protein GLI1 (AID 2282945); conditions: HepG2, Attagene cis-factorial reporter mRNA, GLI element; actives raise or lower the signal
# Summary of the method: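 Bidirectional curve fits relative to DMSO, using reporter mRNA levels from RT-PCR plus capillary electrophoresis. Cells were HepG2 transiently carrying cis-regulated reporter constructs, harvested 24 h after dosing.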
# [3] = target: Hypoxia-inducible factor 1-alpha (Homo sapiens) (UniProt Q16665); assay: ATG_HIF1a_CIS: Attagene CIS-FACTORIAL HepG2 Assay for human Hypoxia Inducible Factor 1 (HIF1A) (AID 2282951); conditions: HepG2 Attagene cis-factorial HIF1a reporter transcription; actives raise or lower the signal
# Summary of the method: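 In this multiplexed cell assay, HepG2 cells bearing transfected cis reporters are dosed for 24 h and reporter mRNA is read by RT-PCR plus capillary electrophoresis; signal increases and decreases are both scored against DMSO.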
# [4] = ATG_MRE_CIS: Attagene CIS-FACTORIAL HepG2 Assay for human Metal Responsive Element (MRE) (AID 2282954); conditions: HepG2 MRE cis-reporter transcription, Attagene multiplex; actives raise or lower the signal
# Summary of the method: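 Multiplexed cis-reporter assay in human HepG2 liver cells, 24 h incubation with test chemical. Reporter transcripts measured by RT-PCR and capillary electrophoresis; values from bidirectional curve fitting versus DMSO.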
# [5] = ATG_TCF_b_cat_CIS: Attagene CIS-FACTORIAL HepG2 Assay for human T-Cell-Factor with beta-catenin (TCF/b-cat) (AID 2282965); conditions: HepG2 TCF/beta-catenin cis-reporter transcription, actives raise or lower the signal
# Summary of the method: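 Measured: reporter mRNA in HepG2 transiently transfected with cis-promoter reporter units, 24 h after chemical addition. Fitting was bidirectional, DMSO as negative control.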
# [6] = ATG_TGFb_CIS: Attagene CIS-FACTORIAL HepG2 Assay for human Transforming Growth Factor (TGF) (AID 2282967); conditions: HepG2 Attagene CIS TGFb reporter, mRNA transcription; actives raise or lower the signal
# Summary of the method: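 HepG2 cells transiently transfected with cis-promoter-driven multiple reporter units measure endogenous TF activity; reporter mRNA quantified at 24 h by RT-PCR, FAM labeling, HpaI digestion and capillary electrophoresis. Bidirectional fit vs DMSO.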
# [7] = ATG_VDRE_CIS: Attagene CIS-FACTORIAL HepG2 Assay for human Vitamin D Receptor Element (VDRE) (AID 2282968); conditions: HepG2 VDRE cis-reporter transcription, actives raise or lower the signal
# Summary of the method: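 Measures endogenous factor activity through cis-element-driven reporter transcripts in transiently transfected HepG2. Cells are treated 24 h; reporter mRNA is quantified by RT-PCR and capillary electrophoresis; fitting is bidirectional.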
# [8] = target: X-box-binding protein 1 (Homo sapiens) (UniProt P17861); assay: ATG_Xbp1_CIS: Attagene CIS-FACTORIAL HepG2 Assay for human X-box Binding Protein 1 (XBP1) (AID 2282972); conditions: HepG2 XBP1 cis-element reporter, Attagene multiplex; actives raise or lower the signal
# Summary of the method: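 Multiplexed cis-reporter readout in transfected HepG2 liver cells. Exposure lasted 24 hours. Activity in either direction was fitted against DMSO as negative control and baseline.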
# [9] = target: Transcriptional activator Myb (Homo sapiens) (UniProt P10242); assay: ATG_Myb_CIS: Attagene CIS-FACTORIAL HepG2 Assay for human Myeloblastosis (Myb) Proto-Oncogene Transcription Factor (AID 2282986); conditions: HepG2 Attagene CIS-FACTORIAL Myb reporter transcription; actives raise or lower the signal
# Summary of the method: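 Fluorescence signals from capillary electrophoresis of RT-PCR-amplified reporter cDNA give the read-out. Cells: HepG2 transfected with multiple cis-regulated reporter units. Exposure lasts 24 hours; DMSO defines baseline for gain or loss of signal.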
# [10] = target: Nuclear respiratory factor 1 (Homo sapiens) (UniProt Q16656); assay: ATG_NRF1_CIS: Attagene CIS-FACTORIAL HepG2 Assay for human Nuclear Respiratory Factor 1 (NRF1) Orphan Gene (AID 2282987); conditions: HepG2 NRF1 cis-element reporter, Attagene multiplex; actives raise or lower the signal
# Summary of the method: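 Transcriptional reporter readout, one component of a 52-endpoint multiplexed HepG2 panel. Exposure 24 h; mRNA detected via RT-PCR and fluorescent capillary electrophoresis; fitting in both directions against DMSO.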
# [11] = ATG_NFI_CIS: Attagene CIS-FACTORIAL HepG2 Assay for human Nuclear Factor I (NFI) (AID 2282989); conditions: HepG2 cis-regulatory reporter, NFI response element transcription; actives raise or lower the signal
# Summary of the method: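 Endogenous TF activity in HepG2 cells transiently transfected with cis-element-driven multiplexed reporter units, read 24 h after dosing. Reporter mRNA quantified by RT-PCR, 6-FAM labelling, HpaI digestion and capillary electrophoresis; bidirectional fit versus DMSO.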
# [12] = target: Myc proto-oncogene protein (Homo sapiens) (UniProt P01106); assay: ATG_Myc_CIS: Attagene CIS-FACTORIAL HepG2 Assay for human Myelocytomatosis (Myc) Proto-Oncogene Transcription Factor (AID 2282990); conditions: HepG2, Attagene cis-reporter transcription factor activity; actives raise or lower the signal
# Summary of the method: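 Cells of the HepG2 human liver line bear multiple cis-driven reporter transcription units. Reporter mRNA after 24 h exposure is reverse-transcribed, amplified, labelled and resolved by capillary electrophoresis, with gain- or loss-of-signal fitting relative to DMSO.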
# [13] = ATG_NF_kB_CIS: Attagene CIS-FACTORIAL HepG2 Assay for human Nuclear Factor Kappa B (NF-kB) (AID 2282991); conditions: HepG2 Attagene cis-factorial NF-kB reporter mRNA; actives raise or lower the signal
# Summary of the method: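 HepG2, transient multi-reporter transfection, cis promoter elements (endogenous TFs). 24 h exposure. Total RNA → RT → PCR → 6-FAM label → HpaI → CE. Gain/loss vs DMSO.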
# [14] = ATG_Oct_MLP_CIS: Attagene CIS-FACTORIAL HepG2 Assay for human Octamer-Binding Transcription Factor (Oct) (AID 2282993); conditions: HepG2 Attagene cis-factorial Oct reporter, mRNA; actives raise or lower the signal
# Summary of the method: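 HepG2 cells transiently transfected with cis-element-driven reporter transcription units (endogenous TF activity); 24 h compound exposure. Reporter mRNA quantified by RT-PCR, 6-FAM labelling, HpaI digestion and capillary electrophoresis; bidirectional fit versus DMSO baseline.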
# [15] = target: Cellular tumor antigen p53 (Homo sapiens) (UniProt P04637); assay: ATG_p53_CIS: Attagene CIS-FACTORIAL HepG2 Assay for human p53 Transcription Factor (AID 2282994); conditions: HepG2 p53 cis-element reporter, Attagene mRNA; actives raise or lower the signal
# Summary of the method: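 Steps: transfect HepG2 with multiplexed cis reporter constructs; dose chemicals 24 h; extract RNA, reverse-transcribe, PCR-amplify reporter sequences; FAM-label, HpaI-digest, resolve fragments by CE. Activity fitted both directions relative to DMSO.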
# [16] = target: Peroxisome proliferator-activated receptor gamma (Homo sapiens) (UniProt P37231); assay: ATG_PPARg_TRANS: Attagene TRANS-FACTORIAL HepG2 Assay for human Peroxisome Proliferator-activated Receptor-gamma (PPARg) (AID 2283007; active = hit-call score of the fitted dose curve at least 0.9, where 1 is the maximum)
# Summary of the method: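 Multiplexed reporter transcription units in HepG2, 24 h dosing, reporter transcripts quantified by fluorescent RT-PCR and capillary electrophoresis. Increase over DMSO scored.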
# [17] = ATG_XTT_Cytotoxicity: Cytotoxicity Assessment in the Attagene TRANS-FACTORIAL HepG2 Assay (AID 2283584; active = hit-call score of the fitted dose curve at least 0.9, where 1 is the maximum)
# Summary of the method: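 XTT readout of cell number in transfected HepG2 cells, 24 h post-dosing; DMSO serves as negative control and baseline, with activity taken as loss of viability signal.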
# [18] = target: Aryl hydrocarbon receptor (Homo sapiens) (UniProt P35869); assay: ATG_Ahr_CIS: Attagene CIS-FACTORIAL HepG2 Assay for human Aryl Hydrocarbon Receptor (Ahr) (AID 2282930); conditions: HepG2 AhR cis-factorial reporter transcription; actives raise or lower the signal
# Summary of the method: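 HepG2, transient MRTU (cis) transfection, 24 h exposure. RNA → cDNA → PCR → 6-FAM primer extension → HpaI 2 h 37 C → CE. Fit: bidirectional, DMSO baseline.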
# [19] = ATG_GRE_CIS: Attagene CIS-FACTORIAL HepG2 Assay for human Glucocorticoid Response Elements (GRE) (AID 2282947); conditions: HepG2 GRE cis-reporter, Attagene multiplex mRNA; actives raise or lower the signal
# Summary of the method: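 Multiplexed cis-reporter mRNA induction, HepG2, 24 h post-dose. RT-PCR, FAM-labelled, HpaI-digested amplicons by CE. Bidirectional fit vs DMSO.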
# [20] = target: Paired box protein Pax-6 (Homo sapiens) (UniProt P26367); assay: ATG_Pax6_CIS: Attagene CIS-FACTORIAL HepG2 Assay for human Paired Box 6 (PAX6) (AID 2282956); conditions: HepG2 CIS-FACTORIAL PAX6 reporter transcription, RNA readout; actives raise or lower the signal
# Summary of the method: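 Fluorescent RT-PCR products separated by capillary electrophoresis report PAX6-linked promoter mRNA in HepG2 cells 24 h post-dose. Curves fitted bidirectionally, DMSO as negative control.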
# Aryl hydrocarbon receptor (Homo sapiens), sequence (P35869 whole entry, looked up): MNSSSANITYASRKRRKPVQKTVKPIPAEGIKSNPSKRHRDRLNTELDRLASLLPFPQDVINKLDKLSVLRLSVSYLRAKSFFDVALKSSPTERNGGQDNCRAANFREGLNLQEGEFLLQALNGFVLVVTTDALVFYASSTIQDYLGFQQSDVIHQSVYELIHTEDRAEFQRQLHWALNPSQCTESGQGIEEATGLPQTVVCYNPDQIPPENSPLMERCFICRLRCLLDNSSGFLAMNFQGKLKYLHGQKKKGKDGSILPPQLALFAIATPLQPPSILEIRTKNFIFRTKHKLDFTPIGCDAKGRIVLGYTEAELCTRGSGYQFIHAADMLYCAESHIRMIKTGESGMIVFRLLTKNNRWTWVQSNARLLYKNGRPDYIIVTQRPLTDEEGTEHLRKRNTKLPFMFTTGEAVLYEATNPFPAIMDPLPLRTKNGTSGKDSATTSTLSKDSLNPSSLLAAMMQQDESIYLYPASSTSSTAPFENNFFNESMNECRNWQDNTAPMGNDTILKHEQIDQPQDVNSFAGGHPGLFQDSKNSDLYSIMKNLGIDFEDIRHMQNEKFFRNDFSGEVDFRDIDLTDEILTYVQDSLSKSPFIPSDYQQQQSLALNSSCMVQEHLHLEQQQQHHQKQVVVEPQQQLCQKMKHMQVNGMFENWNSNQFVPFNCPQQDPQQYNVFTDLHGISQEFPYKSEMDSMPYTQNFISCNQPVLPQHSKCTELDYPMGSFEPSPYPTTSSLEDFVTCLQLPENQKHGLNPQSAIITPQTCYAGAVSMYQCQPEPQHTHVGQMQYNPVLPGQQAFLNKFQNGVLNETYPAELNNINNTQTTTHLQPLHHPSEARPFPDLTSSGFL
# Myc proto-oncogene protein (Homo sapiens), sequence (P01106 whole entry, looked up): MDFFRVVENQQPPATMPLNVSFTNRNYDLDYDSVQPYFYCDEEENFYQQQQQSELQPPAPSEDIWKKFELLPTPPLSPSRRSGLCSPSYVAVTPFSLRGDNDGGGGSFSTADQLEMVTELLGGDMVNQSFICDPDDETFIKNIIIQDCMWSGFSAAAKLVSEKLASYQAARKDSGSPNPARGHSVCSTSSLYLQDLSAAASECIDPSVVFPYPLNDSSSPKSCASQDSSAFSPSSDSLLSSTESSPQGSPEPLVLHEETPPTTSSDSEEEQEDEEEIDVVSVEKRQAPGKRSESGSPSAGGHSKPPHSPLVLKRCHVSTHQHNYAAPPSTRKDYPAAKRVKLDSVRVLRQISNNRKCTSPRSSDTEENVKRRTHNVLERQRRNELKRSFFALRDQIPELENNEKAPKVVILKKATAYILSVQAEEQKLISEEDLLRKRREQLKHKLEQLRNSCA
# Transcriptional activator Myb (Homo sapiens), sequence (P10242 whole entry, looked up): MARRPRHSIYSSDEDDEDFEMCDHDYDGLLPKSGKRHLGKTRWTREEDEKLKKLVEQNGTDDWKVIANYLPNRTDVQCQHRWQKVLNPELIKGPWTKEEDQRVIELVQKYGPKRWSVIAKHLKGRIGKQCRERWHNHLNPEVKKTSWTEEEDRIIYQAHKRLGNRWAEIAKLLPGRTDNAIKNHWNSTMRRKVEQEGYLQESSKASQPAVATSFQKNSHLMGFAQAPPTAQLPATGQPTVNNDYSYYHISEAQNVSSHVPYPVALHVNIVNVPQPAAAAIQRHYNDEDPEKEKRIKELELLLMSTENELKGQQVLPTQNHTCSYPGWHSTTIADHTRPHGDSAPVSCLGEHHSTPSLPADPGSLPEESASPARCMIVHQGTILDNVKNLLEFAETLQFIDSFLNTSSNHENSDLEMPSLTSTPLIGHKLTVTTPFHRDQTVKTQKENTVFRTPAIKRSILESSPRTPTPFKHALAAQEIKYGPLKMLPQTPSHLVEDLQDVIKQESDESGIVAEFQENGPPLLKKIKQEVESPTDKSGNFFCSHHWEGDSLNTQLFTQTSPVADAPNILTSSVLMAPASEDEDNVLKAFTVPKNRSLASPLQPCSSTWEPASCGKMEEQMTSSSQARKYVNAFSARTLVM
# Peroxisome proliferator-activated receptor gamma (Homo sapiens), sequence (P37231 whole entry, looked up): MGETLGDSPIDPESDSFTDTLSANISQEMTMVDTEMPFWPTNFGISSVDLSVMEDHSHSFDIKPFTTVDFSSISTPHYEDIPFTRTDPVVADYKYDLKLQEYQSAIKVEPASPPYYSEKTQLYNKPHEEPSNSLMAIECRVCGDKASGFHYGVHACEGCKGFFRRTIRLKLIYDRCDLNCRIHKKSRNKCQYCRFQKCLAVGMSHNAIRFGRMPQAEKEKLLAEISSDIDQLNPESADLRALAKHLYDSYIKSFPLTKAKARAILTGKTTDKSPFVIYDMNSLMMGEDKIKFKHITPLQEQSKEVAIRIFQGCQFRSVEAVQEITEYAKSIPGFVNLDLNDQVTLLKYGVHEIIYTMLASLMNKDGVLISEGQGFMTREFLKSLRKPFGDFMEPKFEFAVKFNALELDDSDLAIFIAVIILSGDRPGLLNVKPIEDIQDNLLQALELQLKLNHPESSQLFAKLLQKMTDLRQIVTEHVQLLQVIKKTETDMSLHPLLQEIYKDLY
# Paired box protein Pax-6 (Homo sapiens), sequence (P26367 whole entry, looked up): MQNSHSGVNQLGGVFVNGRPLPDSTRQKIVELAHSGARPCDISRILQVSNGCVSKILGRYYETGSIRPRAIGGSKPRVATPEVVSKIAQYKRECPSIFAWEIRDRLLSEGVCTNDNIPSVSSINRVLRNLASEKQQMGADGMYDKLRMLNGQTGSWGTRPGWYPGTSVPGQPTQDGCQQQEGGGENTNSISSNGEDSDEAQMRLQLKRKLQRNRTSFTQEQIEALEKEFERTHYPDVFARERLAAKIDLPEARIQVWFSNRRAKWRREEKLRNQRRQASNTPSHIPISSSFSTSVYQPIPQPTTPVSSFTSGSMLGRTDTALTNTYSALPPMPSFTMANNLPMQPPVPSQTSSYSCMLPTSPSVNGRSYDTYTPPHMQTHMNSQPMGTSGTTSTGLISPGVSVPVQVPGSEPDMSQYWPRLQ
# Hypoxia-inducible factor 1-alpha (Homo sapiens), sequence (Q16665 whole entry, looked up): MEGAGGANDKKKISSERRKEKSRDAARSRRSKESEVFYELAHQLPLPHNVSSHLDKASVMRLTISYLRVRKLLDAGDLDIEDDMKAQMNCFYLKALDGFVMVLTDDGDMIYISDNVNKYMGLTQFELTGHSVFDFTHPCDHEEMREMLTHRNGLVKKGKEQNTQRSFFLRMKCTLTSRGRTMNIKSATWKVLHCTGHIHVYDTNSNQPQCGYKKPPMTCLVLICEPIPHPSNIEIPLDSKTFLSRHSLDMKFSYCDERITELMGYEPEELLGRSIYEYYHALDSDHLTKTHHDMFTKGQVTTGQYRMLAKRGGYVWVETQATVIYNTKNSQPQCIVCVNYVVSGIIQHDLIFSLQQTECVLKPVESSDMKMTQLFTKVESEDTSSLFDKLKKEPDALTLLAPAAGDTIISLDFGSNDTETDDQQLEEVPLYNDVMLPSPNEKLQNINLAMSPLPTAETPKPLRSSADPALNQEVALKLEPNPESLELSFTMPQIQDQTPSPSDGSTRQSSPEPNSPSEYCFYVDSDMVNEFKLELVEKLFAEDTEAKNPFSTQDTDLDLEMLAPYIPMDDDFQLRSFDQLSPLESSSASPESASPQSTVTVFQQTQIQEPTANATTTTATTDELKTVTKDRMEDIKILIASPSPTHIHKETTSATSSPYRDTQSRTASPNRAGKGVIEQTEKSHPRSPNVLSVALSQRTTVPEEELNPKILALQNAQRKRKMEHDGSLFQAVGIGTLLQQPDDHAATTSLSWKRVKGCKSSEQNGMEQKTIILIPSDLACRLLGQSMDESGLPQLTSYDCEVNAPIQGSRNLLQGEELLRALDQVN
# X-box-binding protein 1 (Homo sapiens), sequence (P17861 whole entry, looked up): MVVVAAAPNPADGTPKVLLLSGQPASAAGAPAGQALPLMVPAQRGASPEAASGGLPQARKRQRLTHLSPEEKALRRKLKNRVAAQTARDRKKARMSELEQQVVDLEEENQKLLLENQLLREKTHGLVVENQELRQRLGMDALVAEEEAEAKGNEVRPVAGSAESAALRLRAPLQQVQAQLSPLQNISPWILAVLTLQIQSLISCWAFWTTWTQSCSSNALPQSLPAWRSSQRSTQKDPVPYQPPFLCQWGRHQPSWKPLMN
# Nuclear respiratory factor 1 (Homo sapiens), sequence (Q16656 whole entry, looked up): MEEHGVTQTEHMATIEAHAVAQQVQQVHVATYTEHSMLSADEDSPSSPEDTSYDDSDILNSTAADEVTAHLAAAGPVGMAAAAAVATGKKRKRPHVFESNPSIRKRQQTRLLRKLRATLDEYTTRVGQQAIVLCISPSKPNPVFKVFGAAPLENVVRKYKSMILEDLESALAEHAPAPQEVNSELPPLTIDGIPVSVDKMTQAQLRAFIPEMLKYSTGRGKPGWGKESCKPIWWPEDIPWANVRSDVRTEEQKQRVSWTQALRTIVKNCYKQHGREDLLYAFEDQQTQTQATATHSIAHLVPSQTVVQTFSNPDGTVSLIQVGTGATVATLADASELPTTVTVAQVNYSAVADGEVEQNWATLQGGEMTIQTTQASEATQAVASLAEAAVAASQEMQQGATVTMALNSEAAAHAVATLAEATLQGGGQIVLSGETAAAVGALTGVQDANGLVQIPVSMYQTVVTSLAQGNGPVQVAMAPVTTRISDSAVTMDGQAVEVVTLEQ
# Cellular tumor antigen p53 (Homo sapiens), sequence (P04637 whole entry, looked up, the tested form may be a part): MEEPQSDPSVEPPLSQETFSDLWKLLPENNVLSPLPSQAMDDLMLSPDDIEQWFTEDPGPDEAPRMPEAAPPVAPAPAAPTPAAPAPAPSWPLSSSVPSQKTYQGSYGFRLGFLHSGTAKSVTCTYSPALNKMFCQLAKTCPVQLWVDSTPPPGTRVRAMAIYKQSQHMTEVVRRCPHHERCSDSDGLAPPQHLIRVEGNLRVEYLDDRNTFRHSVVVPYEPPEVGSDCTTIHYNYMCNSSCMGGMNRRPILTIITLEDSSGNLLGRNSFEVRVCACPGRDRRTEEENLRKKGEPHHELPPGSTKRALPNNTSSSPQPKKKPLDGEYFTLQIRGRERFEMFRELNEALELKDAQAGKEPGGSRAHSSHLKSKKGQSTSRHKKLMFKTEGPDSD
structure (smiles),measurement,setting,value
CC(=O)c1cc2c(cc1C)C(C)(C)C(C)CC2(C)C (stereo unspecified),outcome,[1],inactive
same,AC50,[2],75.5 µM (active)
same,AC50,[3],2.78 µM (active)
same,AC50,[4],43.8 µM (active)
same,AC50,[5],168 µM (active)
same,outcome,[6],inactive
same,outcome,[7],inactive
same,AC50,[8],66.6 µM (active)
same,AC50,[9],55.9 µM (active)
same,outcome,[10],inactive
same,AC50,[11],25.4 µM (active)
same,AC50,[12],60.9 µM (active)
same,outcome,[13],inactive
same,AC50,[14],64.3 µM (active)
same,outcome,[15],inactive
same,outcome,[16],inactive
same,outcome,[17],inactive
Oc1cc(Cl)ccc1Cl,outcome,[18],inactive
same,outcome,[1],inactive
same,outcome,[2],inactive
same,outcome,[19],inactive
same,outcome,[3],inactive
same,outcome,[4],inactive
same,outcome,[20],inactive
same,outcome,[5],inactive
same,outcome,[6],inactive
same,outcome,[7],inactive
same,outcome,[8],inactive
same,outcome,[9],inactive
same,outcome,[10],inactive
same,outcome,[11],inactive
same,outcome,[12],inactive
same,outcome,[13],inactive
same,outcome,[14],inactive
same,outcome,[15],inactive
same,outcome,[16],inactive
same,outcome,[17],inactive
CC1(C)[C@H](C(=O)O[C@H](C#N)c2cccc(Oc3ccccc3)c2)[C@@H]1C=C(Br)Br,outcome,[18],inactive
same,outcome,[1],inactive
same,outcome,[2],inactive
same,outcome,[19],inactive
same,outcome,[3],inactive
same,outcome,[4],inactive
same,outcome,[20],inactive
same,outcome,[5],inactive
same,AC50,[6],56.7 µM (active)
same,outcome,[8],inactive
same,outcome,[9],inactive
same,outcome,[10],inactive
same,outcome,[11],inactive
same,outcome,[12],inactive
same,outcome,[13],inactive
same,outcome,[14],inactive
same,outcome,[15],inactive
same,AC50,[16],2.94 µM (active)
same,outcome,[17],inactive
CC(C)(c1cc(Cl)c(O)c(Cl)c1)c1cc(Cl)c(O)c(Cl)c1,outcome,[18],inactive
same,outcome,[1],inactive
same,AC50,[2],60.7 µM (active)
same,outcome,[19],inactive
same,outcome,[3],inactive
same,AC50,[4],58.4 µM (active)
same,AC50,[20],52.3 µM (active)
same,AC50,[5],33.4 µM (active)
same,outcome,[6],inactive
same,AC50,[7],27.2 µM (active)
same,outcome,[8],inactive
same,AC50,[9],47.8 µM (active)
same,outcome,[10],inactive
same,outcome,[11],inactive
same,outcome,[12],inactive
same,AC50,[13],9 µM (active)
same,outcome,[14],inactive
same,AC50,[15],52.1 µM (active)
same,AC50,[16],3.75 µM (active)
same,outcome,[17],inactive
